Test results: PubChem BioAssay AID463173 (ICCB-Longwood Screening Facility, Harvard Medical School, 2010)
The whole screen tested about 52,000 compounds, of which about 4,300 (8.3%) were called active. This excerpt belongs to a sample that is enriched for actives. Unmarked numbers belong to inactive results. Cut-off read from the data, not from the text of the source: active = survival mostly below about 52% (no sharp cut-off); inactive = mostly above about 56%.

System: DeltatarO mutant
Assay: S. aureus survival, RN4220 and DeltatarO strains – OD600, teichoic acid synthesis inhibitors, primary screen (AID 463173)
Settings: S. aureus RN4220 wild type/DeltatarO growth, OD600, 18 h, hits give low values, screened at 18.75 µg/mL (by protocol)

In the case of `Cc1nnc(SCc2ccccc2)n1N`, the survival is reported as 61% (active).
For `COC(=O)c1ccccc1NC(=O)Cc1noc2ccc(C)cc12`, the survival was 39% (active).
`COc1ccc(NC(=O)Cc2noc3ccc(C)cc23)cc1Cl` was tested, and the survival was 56% (active).
With `Cc1ccc2onc(CC(=O)Nc3ccc(C(C)C)cc3)c2c1` the survival was 46% (active).
For `CCOc1ccccc1NC(=O)NCc1noc2ccc(C)cc12`, the survival was 35% (active).
In the case of `Cc1cc(C)cc(NC(=O)Cc2noc3ccccc23)c1`, the survival is reported as 54% (active).
With `CCOC(=O)c1ccc(NC(=O)Cc2noc3ccc(C)cc23)cc1` the survival was 45% (active).
For `COc1ccccc1NC(=O)C1=C(C)NC2=C(C(=O)CCC2)C1c1cc2c(cc1Br)OCO2` (configuration not stated), the survival was 44% (active).
For `CC(C)(C)C1CCc2nc(NC(=O)Cc3ccc(Cl)cc3)sc2C1` (configuration not stated), the survival was 18% (active).
For `CCCC(=O)Nc1nc2c(s1)CC(C(C)(C)C)CC2` (configuration not stated), the survival was 14% (active).
With `CC1CCc2nc(NC(=O)Cc3ccc(Cl)cc3)sc2C1` (configuration not stated) the survival was 46% (active).
For `COc1ccc(CC(=O)Nc2nc3c(s2)CC(C(C)(C)C)CC3)cc1` (configuration not stated), the survival was 29% (active).
In the case of `CC(C)(C)C1CCc2nc(NC(=O)c3cccc(Cl)c3)sc2C1` (configuration not stated), the survival is reported as 3% (active).
In the case of `CC(C)(C)C1CCc2nc(NC(=O)Cc3ccccc3)sc2C1` (configuration not stated), the survival is reported as 19% (active).
For `CCc1cc(=O)oc2cc(C)c3c(-c4ccc(F)cc4)coc3c12`, the survival was 33% (active).
For `COc1ccc(-c2coc3c2c(C)cc2oc(=O)c(CC(=O)O)c(C)c23)cc1`, the survival was 42% (active).
For `Cc1cccc(C(=O)Nc2sc3c(c2C(=O)O)CCCC3)c1`, the survival was 23% (active).
In the case of `Cc1cccc(C(=O)Nc2sc3c(c2C(=O)NC(C)C)CCCC3)c1`, the survival is reported as 46% (active).

Compared with `Cc1nnc(SCC(=O)O)n1N`, `O=C(O)CSc1nc2ccccc2c(=O)n1-c1ccccc1` is lower in survival: 114% for the first, 78% for the second.

First: Cn1c(SCc2ccccc2)nnc1-c1ccccc1
Second: Cc1cccc(OCc2nnc(SC(C)C(=O)O)n2Cc2ccccc2)c1 (configuration not stated)
The survival of the first is lower: 93% for the first, 103% for the second.

Compared with `CC(C)Oc1ccc(CNC(=O)C2=Cc3ccccc3OC2)cc1`, `CN(C)c1ccc(CNC(=O)c2cccc(NC(=O)N3CCSc4ncccc43)c2)cc1` is higher in survival: 67% for the first, 94% for the second.

First: CCOc1ccc(CCNC(=O)CCCc2nnc3n(CC)c(=O)c4sccc4n23)cc1OCC
Second: CCCCC(=O)Nc1cc2nn(-c3ccc(OCC)cc3)nc2cc1C
The survival of the first is higher: 92% for the first, 70% for the second.

Compared with `CCOC(=O)c1ccccc1NC(=O)CSc1ncc2c(n1)-c1ccccc1N(CC)S2(=O)=O`, `CCOC(=O)c1ccc(NC(=O)CSc2nc3ccccc3c(=O)n2CCNC(C)=O)cc1` is higher in survival: 83% for the first, 91% for the second.

Going from `COc1ccc(OC)c(CNC(=O)NCc2noc3ccc(C)cc23)c1` to `COc1ccccc1CNC(=O)NCc1noc2ccc(C)cc12`, the survival falls from 104% to 56%.

`CCOc1ccccc1NC(=O)Cc1noc2ccc(C)cc12` and `Cc1ccc2onc(CC(=O)Nc3cc(F)ccc3F)c2c1` are the same in survival: 48% for the first, 48% for the second.

Compared with `COc1ccc(Cl)cc1N(C)C(=O)Cc1noc2ccc(C)cc12`, `Cc1ccc(CNC(=O)NCc2noc3ccc(C)cc23)cc1` is lower in survival: 50% for the first, 47% for the second.

Compared with `Cc1ccc2onc(CNC(=O)Nc3ccccc3C#N)c2c1`, `Cc1cc(C)cc(NC(=O)NCc2noc3ccccc23)c1` is lower in survival: 76% for the first, 52% for the second.

Compared with `CC(=O)c1cccc(NC(=O)Cc2noc3ccccc23)c1`, `COc1cc(NC(=O)Cc2noc3ccccc23)cc(OC)c1OC` is higher in survival: 49% for the first, 57% for the second.

Compared with `Cc1ccc(-c2nn3c(=O)cc(CN4CCN(C(=O)c5ccc(C(C)(C)C)cc5)CC4)nc3s2)cc1`, `CCN1CCN(C(=O)c2ccc3c(c2)N(Cc2ccccc2F)C(=O)c2ccccc2S3=O)CC1` (configuration not stated) is higher in survival: 67% for the first, 105% for the second.

First: CCN(c1ccccc1)S(=O)(=O)c1c(C)nc2scc(C)n2c1=O
Second: Cc1cc2oc(=O)c(CC(=O)O)c(C)c2c2occ(-c3ccccc3)c12
The survival of the first is higher: 66% for the first, 53% for the second.

Compared with `COc1ccc(CC(=O)NC2CC(=O)N(c3ccc(C)c(C)c3)C2)cc1OC` (configuration not stated), `COc1ccc(CC(=O)Nc2nc3c(s2)CC(C)CC3)cc1` (configuration not stated) is higher in survival: 63% for the first, 75% for the second.

Compared with `Cc1cc(C(=O)Nc2ccc(-n3c(C)nc4ccccc4c3=O)cc2)ccc1[N+](=O)[O-]`, `Cc1cc(Nc2cccc(Cl)c2)nc2ccc(NC(=O)c3cccc(N(C)C)c3)cc12` is lower in survival: 131% for the first, 106% for the second.

Going from `CCOc1ccc(NC(=O)Cc2coc3ccc(C)cc23)cc1` to `CCOC(=O)c1ccc(NC(=O)Cc2coc3cc(C)cc(C)c23)cc1`, the survival falls from 106% to 60%.

First: Cc1ccc(CNC(=O)C(C)n2c(=O)cc(C(F)(F)F)c3c(C)nn(C)c32)cc1 (configuration not stated)
Second: CCc1ccc(CNC(=O)c2nn(-c3ccc(OC)c(Cl)c3)c(=O)c3c2c2ccccc2n3C)cc1
The survival of the first is lower: 67% for the first, 104% for the second.

Compared with `O=C(NCc1ccco1)C1CCN(C(=O)N2CCOc3ccccc32)CC1`, `Cc1cccc(C(=O)Nc2sc3c(c2C(=O)NCc2ccco2)CCCC3)c1` is higher in survival: 80% for the first, 83% for the second.

Going from `O=C(c1ccco1)N(Cc1cccs1)c1ccc(F)cc1` to `O=C(NCc1ccccc1)c1ccccc1C(=O)c1ncc[nH]1`, the survival falls from 111% to 91%.

Going from `CCc1ccc(NC(=O)C2CCN(c3nnc(-n4c(C)ccc4C)s3)CC2)cc1` to `CCc1ccc(CNC(=O)C2CCN(c3nnc(-n4c(C)ccc4C)s3)CC2)cc1`, the survival rises from 79% to 86%.

Going from `NNc1ccc2nnc(C(F)(F)F)n2n1` to `CCc1ccc(Cn2nnc(C(=O)Nc3ccc(C)cc3)c2N)cc1`, the survival rises from 73% to 133%.

First: Cc1ccc(CNc2ncnc3c2c(-c2ccccc2)cn3-c2ccccc2)cc1
Second: Cc1nn(-c2ccccc2)c2[nH]c(=O)c(CNCc3cccnc3)cc12
The survival of the first is lower: 90% for the first, 102% for the second.

First: O=S(=O)(NCc1ccco1)c1ccc(-c2ccc(S(=O)(=O)NCc3ccco3)cc2)cc1
Second: CCOc1ccc(NC(=O)c2oc3ccccc3c2NC(=O)COc2cccc(OC)c2)cc1
The survival of the first is lower: 64% for the first, 78% for the second.

First: COc1ccccc1NC(=O)C1=C(C)Nc2sc(C#N)c(N)c2C1c1ccco1 (configuration not stated)
Second: CCSc1nc2n(n1)C(c1ccc(Cl)cc1Cl)C(C(=O)Nc1ccccc1C)=C(C)N2 (configuration not stated)
The survival of the first is higher: 76% for the first, 67% for the second.

Going from `COC(=O)C1=C(C)NC2=C(C(=O)c3ccccc32)C1c1cc2c(cc1Cl)OCO2` (configuration not stated) to `CCCc1cc(=O)oc2cc(C)c3c(-c4ccccc4)coc3c12`, the survival falls from 82% to 65%.

Going from `CC(C)CC(=O)Nc1nnc2n1CCS2` to `CC(C)CC(=O)Nc1nc2c(s1)CC(C(C)(C)C)CC2` (configuration not stated), the survival rises from 99% to 102%.

Compared with `COc1ccc(CC(=O)Nc2nc3c(s2)CCCC3)cc1`, `CC(C)(C)C1CCc2nc(NC(=O)COc3ccc(F)cc3)sc2C1` (configuration not stated) is higher in survival: 95% for the first, 115% for the second.

Compared with `CC(C)C(=O)Nc1nc2c(s1)CC(C(C)(C)C)CC2` (configuration not stated), `Cc1ccccc1C(=O)Nc1nc2c(s1)CC(C(C)(C)C)CC2` (configuration not stated) is higher in survival: 92% for the first, 115% for the second.

First: COc1ccccc1OCC(=O)Nc1nc2c(s1)CC(C)CC2 (configuration not stated)
Second: CC(C)(C)C1CCc2nc(NC(=O)COc3ccccc3[N+](=O)[O-])sc2C1 (configuration not stated)
The survival of the first is lower: 69% for the first, 106% for the second.

Compared with `Cc1cc(C)cc(OCC(=O)Nc2nc3c(s2)CC(C(C)(C)C)CC3)c1` (configuration not stated), `Cc1cccc(OCC(=O)Nc2nc3c(s2)CC(C(C)(C)C)CC3)c1C` (configuration not stated) is lower in survival: 107% for the first, 105% for the second.

Going from `Cc1cccc(C(=O)Nc2ccc(N3CCC(N4CCCCC4)CC3)c(C(=O)O)c2)c1` to `Cc1cccc(C(=O)Nc2sc3c(c2C(=O)Nc2ccccc2)CCC3)c1`, the survival falls from 100% to 66%.

Going from `CCOc1ccc(-n2c(=O)c3c4c(sc3n(CC(=O)NC(C)CC)c2=O)CCCCC4)cc1` (configuration not stated) to `COc1ccc(NC(=O)c2c(NC(=O)c3cccc(C)c3)sc3c2CCCC3)cc1`, the survival falls from 98% to 75%.

First: COCCNC(=O)CN1C(=O)COc2ccc(S(=O)(=O)N3CCOCC3)cc21
Second: COc1ccc(Cl)c2sc(NC(=O)c3ccc(S(=O)(=O)N4CCOCC4)cc3)nc12
The survival of the first is higher: 88% for the first, 69% for the second.

Going from `COc1ccc(C(=O)NCCc2sc(-c3ccc(Cl)cc3)nc2C)c(OC)c1` to `COc1ccc(CC(=O)NCCc2sc(-c3cccc(F)c3)nc2C)cc1`, the survival falls from 123% to 68%.

Compared with `Cc1ccc(C)c(CN2C(=O)c3ccccc3Sc3ccc(C(=O)NC4CCCC4)cc32)c1`, `COc1ccc(NC(=O)c2c(NC(=O)c3cccc(C)c3)sc3c2CCC3)cc1` is lower in survival: 128% for the first, 64% for the second.

First: COc1ccc(CNC(=O)C2CCN(S(=O)(=O)N3CCC(C)CC3)CC2)c(OC)c1
Second: COc1cccc(CNC(=O)c2cc(=O)[nH]c3ccc(S(=O)(=O)N4CCCC4)cc23)c1
The survival of the first is higher: 89% for the first, 60% for the second.

Compared with `CCOc1cccc(C(=O)Nc2nc3c(s2)CC(C(C)(C)C)CC3)c1` (configuration not stated), `CC(C)(C)C1CCc2nc(NC(=O)c3ccc([N+](=O)[O-])cc3)sc2C1` (configuration not stated) is higher in survival: 77% for the first, 95% for the second.

Going from `COc1ccccc1NC(=O)CN1C(=O)CCSc2ccccc21` to `COc1ccc(C(CNC(=O)COc2ccc(Cl)c(C)c2)N2CCOCC2)cc1` (configuration not stated), the survival falls from 89% to 63%.

Going from `Cc1ccc(OCC(=O)OCc2cc(=O)n3nc(C4CCCCC4)sc3n2)cc1` to `CCc1ccc(N(CC(=O)N2CCCCC2)S(C)(=O)=O)cc1`, the survival falls from 120% to 105%.

First: Cc1cc2oc(=O)cc(C)c2c2occ(-c3ccc(Cl)cc3)c12
Second: Cc1cc2oc(=O)c(CC(=O)O)c(C)c2c2occ(-c3ccc(F)cc3)c12
The survival of the first is higher: 72% for the first, 49% for the second.

Compound `Cc1cc(NC2C3CC4CC(C3)CC2C4)n2ncnc2n1` (configuration not stated) has a survival of 105%.
